Measured values taken from ChEMBL document CHEMBL3433997, “St. Jude Leishmania screening dataset” (2016).

Columns and labels:
Format in all cases: functional
[1] = biological target: Solute carrier family 2, facilitated glucose transporter member 1 (Homo sapiens) (UniProt P11166); assay: ST_JUDE_LEISH: Cytotoxicity at 2uM final concentration against transgenic Leishmania Mexicana promastigotes LmGLUT1 that are glucose transport deficient and complemented with the human glucose transporter GLUT1. Activity is measured by DNA content using SYBR green in vitro
Solute carrier family 2, facilitated glucose transporter member 1 (Homo sapiens), sequence (P11166 whole entry): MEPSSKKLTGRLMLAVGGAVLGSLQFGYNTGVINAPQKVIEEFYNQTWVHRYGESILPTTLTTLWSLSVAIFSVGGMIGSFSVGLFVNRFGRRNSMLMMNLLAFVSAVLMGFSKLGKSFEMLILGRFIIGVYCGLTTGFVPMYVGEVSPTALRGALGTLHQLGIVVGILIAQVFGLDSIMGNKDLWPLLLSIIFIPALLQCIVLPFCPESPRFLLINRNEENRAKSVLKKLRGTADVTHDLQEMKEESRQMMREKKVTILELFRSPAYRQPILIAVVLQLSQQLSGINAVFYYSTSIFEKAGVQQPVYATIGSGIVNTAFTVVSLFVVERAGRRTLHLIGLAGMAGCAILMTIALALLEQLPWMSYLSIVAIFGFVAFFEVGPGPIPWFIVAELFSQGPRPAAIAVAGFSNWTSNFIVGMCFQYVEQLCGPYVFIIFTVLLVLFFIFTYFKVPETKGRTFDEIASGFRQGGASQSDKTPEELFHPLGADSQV

[2] = biological target: Hexose transporter 1 (Plasmodium falciparum) (UniProt O97467); assay: ST_JUDE_LEISH: Cytotoxicity at 2uM final concentration against transgenic Leishmania Mexicana promastigotes LmPfHT that are glucose transport deficient and complemented with the Plasmodium falciparum hexose transporter. Activity is measured by DNA content using SYBR green in vitro
[3] = biological target: Glucose transporter (Leishmania mexicana) (UniProt O61059); assay: ST_JUDE_LEISH: Cytotoxicity at 2uM final concentration against transgenic Leishmania Mexicana promastigotes LmGT2 that are glucose transport deficient and complemented with the L. Mexicana glucose transporter 2. Activity is measured by DNA content using SYBR green in vitro

Row | SMILES | inhibition [1] [%] | inhibition [2] [%] | inhibition [3] [%]
1 | Cc1cc(N/N=C/c2ccc([N+](=O)[O-])cc2)c2ccc(F)cc2n1 | 2.33 | 3.03 | -1.86
2 | CCC(C)(C)NC(=O)C(c1cccc(OC)c1)N(C(=O)CNC(=O)c1cccs1)c1ccc2c(c1)OCCO2 (stereo not given) | 6.74 | 6.4 | 6.92
3 | O=C(Cn1c(CCc2cccc(F)c2F)nc(=O)c2ccccc21)N(Cc1ccc(-c2ccc(C(F)(F)F)cc2)cc1)C1CCN(C2CCSCC2)CC1 | 1.28 | -2.32 | 3.92
4 | CCc1ccc(C2CCN(CCCCNC(=O)c3ccc(-c4ccc(Cl)cc4)cc3)CC2)c(O)c1 | 0.23 | 2.44 | 2.8
5 | CCCOc1ccc(OCCCON2C(=N)N=C(N)NC2(C)C)cc1 | 1.05 | 0.05 | 0.28
6 | O=C(/C=C/c1c(Cl)cccc1Cl)NC1CCC(CN2CCC(c3c[nH]c4ccncc34)CC2)CC1 (stereo not given) | 5.27 | 5.98 | 4.84
7 | C=CCNS(=O)(=O)c1ccc(NC(=O)C(C)Oc2ccc([N+](=O)[O-])cc2)cc1 (stereo not given) | 1.52 | 1.56 | -0.8
8 | COc1cc2nc(N[C@@H](CO)c3ccccc3)nc(NCc3ccccc3)c2cc1OC | 1.12 | 2.17 | 1.61
9 | COC(=O)c1c(NC(=O)c2cccc(C(F)(F)F)c2)sc2c1CCN(Cc1ccccc1)C2 | 1.14 | 5 | -1.31
10 | O=C(Nc1cccc(C(F)(F)F)c1)c1ccc(S(=O)(=O)NCC2CCN(CC3CCCCC3)CC2)cc1 | 3.47 | 2 | 3.8
11 | NC1=NC(c2ccccc2)N(c2ccc(Cl)c(Cl)c2)C(N)=N1 (stereo not given) | 9.2 | 7.89 | 9.84
12 | O=C(CC(=O)Nc1cc(Cl)cc(Cl)c1)Nc1cc(Cl)cc(Cl)c1 | -1.77 | -3.47 | 0.68
13 | CN1CCC(NCc2cccc(-c3cccc(-c4nc5cc(C(F)(F)F)ccc5[nH]4)c3)c2)CC1 | 2.34 | 0.79 | 1.42
14 | CCCCNS(=O)(=O)c1ccc(NC(=O)c2cc([N+](=O)[O-])ccc2Cl)cc1 | 2.21 | 0.49 | -1.07
15 | COc1ccc2[nH]ccc(=NN=Cc3ccc(N(C)C)cc3)c2c1 | 2.69 | 3.94 | 0.57
16 | CCCNC(=O)CN1CN(c2ccccc2)C2(CCN(C(=O)c3ccc(C(C)(C)C)cc3)CC2)C1=O | -0.42 | 1.19 | -0.87
17 | CCOC(=O)CN(c1ccc(Br)cc1OCCOc1cc(Br)ccc1N(CC(=O)OCC)C(C)C(=O)OCC)C(C)C(=O)OCC (stereo not given) | 1.16 | -0.2 | 1.37
18 | Cc1cccc2nc(-c3ccc(-c4cccc(NC(=O)Nc5ccsc5)c4)s3)[nH]c12 | 0.98 | 2.82 | 1.03
19 | O=C(NCC1COc2ccccc2O1)c1cnc2c(c1)nc(-c1c[nH]c(-c3ccccc3)n1)n2CCSCc1c(F)cccc1Cl (stereo not given) | 4.51 | 3.79 | 3.91
20 | COc1cccc(C(=O)Nc2ccc(S(=O)(=O)c3cc4c(cc3OC)CCN(C)CC4)cc2)c1 | 1.6 | -0.4 | 1.23
21 | CCN(CCC1(c2ccc(Cl)c(Cl)c2)CN(C(=O)c2cc(OC)c(OC)c(OC)c2)CCO1)C1CC2c3ccccc3CC21 (stereo not given) | -0.68 | 1.17 | -0.3
22 | Cc1noc(C)c1CN1Cc2ccccc2OC2(CCN(Cc3c[nH]c4cnccc34)CC2)C1 | -0.38 | -0.56 | 2.32
23 | O=C(/C=C/c1ccc(C(F)(F)F)cc1)NCCCCCN1CCN(C(=O)Nc2ccc(F)c(Cl)c2)CC1 | 3.33 | 2.52 | 0.69
24 | Cc1noc(-c2ccccc2)c1NC(=O)NC1CCN(CCCCCNC(=O)/C=C/c2ccc(Cl)c(Cl)c2)CC1 | 4.35 | 5.32 | 3.4
25 | N#Cc1ccc(-c2ccc(C(=O)NCCCCN3CCC(c4ccc5c(c4OCc4ccccn4)CCCC5)CC3)cc2)cc1 | -0.71 | 1.73 | 0.17
26 | CC(C)N1CCC(N(Cc2ccc(-c3ccc(Cl)cc3)cc2)C(=O)Cn2c(CCc3cccc(F)c3F)nc(=O)c3ccccc32)CC1 | 6.02 | 5.38 | 3.03
27 | CC(c1cccc(S(=O)(=O)NCc2ccc(Cl)cc2Cl)c1)N1CCC(N2CCCCC2)CC1 (stereo not given) | 8.44 | 4.33 | 3.71
28 | COc1cc2c(cc1N1CCN(C)CC1)N(C(=O)Nc1ccc(-c3ccncc3)c(Cl)c1Cl)CC2 | 0.34 | 0.34 | 0.64
29 | COc1cc(F)c2ncc(C#N)c(CCN3CCC(NCc4ccc5c(c4)OCCO5)CC3)c2c1 | 91.3 | 95.1 | 93.9
30 | COc1cccc2cc(C(=O)N[C@@H](CC(C)C)C(=O)N[C@H](/C=N/N3C(=O)CN(Cc4ccccc4)C3=O)CCc3ccccc3)oc12 | 7.07 | 8.34 | 6.11
